Experimental data reported in the supplement of paper PMC12636033.
± gives the standard deviation of the averaged measurements. Whole data set: some 33,000 sequences, median “E-score (rank enrichment, -0.5 to 0.5)” near -0.0068, cut for the highest 2% near 0.24. What follows is part of a selection rich in the highest values, with near analogues and random picks from the rest.

Test system: muMax20 (Max(13-93) K31hArg/K57hArg, M65Nle)
Assay: PBM 8-mer E-score (E-score (rank enrichment, -0.5 to 0.5)); higher = stronger preferential binding
Protocol: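 Protein binding microarray (universal PBM chip covering all 10-mers in fixed probe flanks) with chemically synthesized human Max(13-93) bHLH-LZ analogs (not full-length Max) bearing noncanonical residues (hArg, Tha, Aib, Nle at 65) and aromatic Cys staples. Read-out per 8-mer (and its reverse complement): E-score (rank-based enrichment, -0.5 to 0.5) and Z-score of median probe intensity.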

| Sequence | PBM 8-mer E-score |
| --- | --- |
| AGTTGCAG | 0.0866 ± 0.039 |
| ACGTGGAC | 0.27 ± 0.08 |
| AAAGTCTG | 0.032 ± 0.042 |
| AATAACAG | 0.0596 ± 0.12 |
| ACAAATAT | 0.185 ± 0.027 |
| AGTACATA | 0.147 ± 0.081 |
| CAAAGACA | 0.129 ± 0.0062 |
| CTTTTATA | 0.184 ± 0.01 |
| CTCACGGA | -0.205 ± 0.023 |
| AAGCACTT | 0.132 ± 0.045 |
| CTTTATTC | 0.0219 ± 0.12 |
| AATAGTAA | 0.152 ± 0.012 |
| CATAGTCA | 0.05 ± 0.035 |
| ATAAACAA | 0.27 ± 0.049 |
| CGCAGAGA | -0.0723 ± 0.14 |
| TAGGTTCA | -0.12 ± 0.087 |
| ACGTCTGA | -0.0769 ± 0.16 |
| CAAGATAA | 0.253 ± 0.064 |
| GGCGCAAA | -0.148 ± 0.17 |
| ATTTTCAC | -0.00186 ± 0.074 |
| GCGCTTCA | -0.115 ± 0.063 |
| CCAAAACA | 0.231 ± 0.1 |
| GATAAGCC | -0.111 ± 0.075 |
| GAGTGGAA | -0.00431 ± 0.092 |
| ATGTAAAT | 0.154 ± 0.09 |

| Sequence | PBM 8-mer E-score |
| --- | --- |
| CATACACA | 0.221 ± 0.047 |
| AATATACA | 0.293 ± 0.01 |
| CTACTAAG | -0.0701 ± 0.18 |
| CGATATTA | 0.267 ± 0.038 |
| GACACTGA | -0.11 ± 0.068 |
| GAATGTAA | 0.0967 ± 0.041 |
| AGTACACA | 0.22 ± 0.037 |
| GTTAATCA | 0.204 ± 0.072 |
| CTCCAAGC | -0.018 ± 0.00052 |
| AGGGCAAA | -0.0293 ± 0.034 |
| AATGCATA | 0.171 ± 0.09 |
| GGACAGCC | -0.155 ± 0.053 |
| TACATACA | 0.26 ± 0.025 |
| CTAATCAG | -0.0349 ± 0.028 |
| AGGCACAA | 0.00764 ± 0.053 |
| AAGCAAAT | 0.172 ± 0.025 |
| GCGTATTA | 0.117 ± 0.082 |
| TATGTTGA | 0.238 ± 0.044 |
| GGAAAGGA | -0.246 ± 0.099 |
| TACTACAA | 0.286 ± 0.0027 |
| ACATATAC | 0.159 ± 0.052 |
| AACGTGCA | 0.225 ± 0.0061 |
| ACATGGCG | 0.175 ± 0.045 |
| AATATAAG | 0.207 ± 0.045 |
| ATCTACTA | 0.2783 ± 0.0027 |

| Sequence | PBM 8-mer E-score |
| --- | --- |
| AGTTCACC | -0.068 ± 0.0075 |
| CCAGAACA | 0.162 ± 0.0036 |
| GCTTTTAA | 0.00199 ± 0.15 |
| ATATTAAT | 0.238 ± 0.075 |
| ATAAAGCG | 0.0396 ± 0.047 |
| ATCCATAC | 0.15 ± 0.062 |
| GCGGAGCA | -0.239 ± 0.06 |
| ATGTGTTC | -0.0235 ± 0.019 |
| AAGCATGT | 0.218 ± 0.064 |
| TAAAAGTA | 0.189 ± 0.074 |
| CTGTAAAA | 0.0545 ± 0.043 |
| AACAACAT | 0.168 ± 0.037 |
| ATAATCGG | 0.137 ± 0.011 |
| ATAAAAAT | 0.221 ± 0.025 |
| ACATACAT | 0.243 ± 0.029 |
| ATATGGGG | 0.0664 ± 0.016 |
| GAGCCTAA | -0.0774 ± 0.0028 |
| CATAAAAA | 0.254 ± 0.044 |
| AATAATGG | 0.0129 ± 0.086 |
| ACGGTGAT | 0.0166 ± 0.12 |
| CCTCCGGC | -0.116 ± 0.096 |
| CAAACATG | 0.229 ± 0.044 |
| AATATTCG | 0.134 ± 0.0048 |
| AATCACGT | 0.385 ± 0.046 |
| TATACACA | 0.234 ± 0.038 |

| Sequence | PBM 8-mer E-score |
| --- | --- |
| AGCCTCAT | 0.0933 ± 0.064 |
| CATGTCTA | 0.0944 ± 0.042 |
| ACGACTCA | -0.0769 ± 0.055 |
| CACTTGCC | 0.168 ± 0.14 |
| ATCAATTC | 0.172 ± 0.013 |
| GAATCACA | -0.0241 ± 0.022 |
| ATCCCTGG | -0.185 ± 0.058 |
| CCAGCTGC | -0.272 ± 0.12 |
| CTTTCCTA | -0.0321 ± 0.019 |
| AATTATAT | 0.147 ± 0.044 |
| AATAGTAG | 0.0461 ± 0.02 |
| GACCGAGC | -0.276 ± 0.069 |
| GAGATTGC | -0.148 ± 0.0026 |
| AATAACAC | 0.122 ± 0.0046 |
| CATTAATA | 0.188 ± 0.011 |
| CCATGGTC | -0.1574 ± 0.0011 |
| GTGTTATA | 0.2767 ± 0.0021 |
| CGGAGCAC | -0.157 ± 0.021 |
| ATGCATGG | 0.132 ± 0.097 |
| GCAGAGCA | -0.187 ± 0.06 |
| AATACATA | 0.255 ± 0.074 |
| AATGTGGG | 0.142 ± 0.14 |
| ACACATAA | 0.265 ± 0.041 |
| GCGGATAA | -0.0466 ± 0.033 |
| ATCTGACG | -0.0395 ± 0.07 |

| Sequence | PBM 8-mer E-score |
| --- | --- |
| ATACAAGA | 0.0614 ± 0.015 |
| TATAGTAA | 0.28 ± 0.024 |
| ACATCACC | -0.0768 ± 0.063 |
| ATCTGACC | 0.00987 ± 0.008 |
| AATCACAA | 0.172 ± 0.028 |
| TAGATCTA | 0.0708 ± 0.14 |
| TCTTATAA | 0.115 ± 0.051 |
| GCTCGTTA | 0.0811 ± 0.07 |
| ATAATTTG | 0.167 ± 0.077 |
| CTGTACAA | 0.045 ± 0.052 |
| GCGTCAAA | -0.0402 ± 0.15 |
| CCATCAGC | -0.0581 ± 0.017 |
| AAGGAGAA | 0.172 ± 0.0052 |
| CGTAGTAA | 0.104 ± 0.053 |
| AGTTGCAC | -0.00822 ± 0.011 |
| AAATTTCG | 0.186 ± 0.12 |
| GGTGAAAA | -0.0373 ± 0.0061 |
| CGCTCGAA | -0.156 ± 0.0039 |
| AGAGTAAG | 0.117 ± 0.059 |
| GACGCTCC | -0.151 ± 0.072 |
| CCACGTCC | -0.0476 ± 0.004 |
| CGTCCTGC | -0.0779 ± 0.08 |
| ATAAGAAT | 0.165 ± 0.04 |
| ATGCAACC | 0.225 ± 0.014 |
| GCCCGCCC | 0.0169 ± 0.057 |

| Sequence | PBM 8-mer E-score |
| --- | --- |
| TCGCTACA | 0.115 ± 0.042 |
| CCAGAAAC | -0.112 ± 0.092 |
| CGGCGGAA | -0.0106 ± 0.03 |
| CCCACAAA | 0.183 ± 0.015 |
| TATTAATA | 0.288 ± 0.051 |
| AATAATAT | 0.244 ± 0.011 |
| TGTATACA | 0.335 ± 0.051 |
| AACATACG | 0.278 ± 0.03 |
| CCCACCCA | 0.269 ± 0.099 |
| TGAACAAA | 0.00782 ± 0.029 |
| AGCACCCG | -0.159 ± 0.024 |
| TAATACCA | 0.24 ± 0.014 |
| AAAAAGAT | 0.24 ± 0.03 |
| CGGCGGGA | -0.2043 ± 0.0015 |
| TCGTGGCA | 0.164 ± 0.017 |
| ATGCATTC | 0.215 ± 0.1 |
| CTAATATA | 0.214 ± 0.0087 |
| CTGCTGCC | -0.156 ± 0.007 |
| CATGACAA | 0.2087 ± 0.00054 |
| ATATGCCA | 0.242 ± 0.062 |
| GGTAAGGA | -0.00502 ± 0.057 |
| ACATGGTG | 0.241 ± 0.053 |
| AATATAGA | 0.292 ± 0.049 |
| ATCGTAAA | 0.211 ± 0.026 |
| GGGCGGAC | -0.19 ± 0.067 |

| Sequence | PBM 8-mer E-score |
| --- | --- |
| AATGGTAT | 0.213 ± 0.019 |
| ACATGTGC | 0.265 ± 0.089 |
| ATCTCCCA | 0.0498 ± 0.043 |
| ACGTGAGA | 0.168 ± 0.054 |
| GTGACAAA | 0.0325 ± 0.033 |
| GGATAGCC | -0.138 ± 0.11 |
| TATAATCA | 0.247 ± 0.037 |
| TGAATTAA | 0.254 ± 0.043 |
| ATTACGGA | 0.0432 ± 0.041 |
| ACAACAAG | 0.262 ± 0.017 |
| ATGTTATA | 0.193 ± 0.12 |
| ATAAGGCC | -0.0432 ± 0.14 |
| AATTTTCG | 0.0133 ± 0.1 |
| GCCGCCCC | -0.0538 ± 0.0099 |
| CCAGGCTA | -0.296 ± 0.027 |
| GACGCAGA | -0.0585 ± 0.079 |
| AAATACAA | 0.19 ± 0.018 |
| GATGTACC | 0.0595 ± 0.065 |
| CCCAATTC | 0.249 ± 0.0091 |
| ATAGCAAG | 0.248 ± 0.0032 |
| CTACTATC | 0.132 ± 0.0082 |
| AAAGCATT | 0.1 ± 0.0071 |
